For assay [1], the target named is Bile acid receptor (Homo sapiens) (UniProt Q96RI1). Briefly: qHTS assay for small molecule antagonists of farnesoid X receptor signaling (AID 588526). Also: % is scaled to controls: 0 for no effect and ±100 for the full control effect. Summed up: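 Beta-lactamase reporter antagonist mode: HEK293T FXR-UAS-bla cells, titrated compound, CDCA stimulation, 16 h 37 C, CCF4 dye 2 h RT. Data normalized to CDCA 50 uM and DMSO; Hill-fit IC50.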
Background: In qHTS, concentration-response curves come from the screen itself.

The target is the same in assay [2]. The assay is described as follows: qHTS assay for small molecule agonists of farnesoid X receptor signaling (AID 588527).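 Also: series mostly up to about 77 µM; 0% = vehicle basal and 100% = reference agonist.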 Particulars: HEK293T FXR-UAS-bla, beta-lactamase ratio, 16 h; activation: stronger effect = higher value. Summed up: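 Read-out: beta-lactamase reporter fluorescence with CCF4 substrate in GeneBLAzer FXR-UAS-bla HEK293T cells, after 16 h compound exposure at 37 C. Response scaled between DMSO basal (0%) and chenodeoxycholic acid at 100 uM (100%).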

Assay [3] deals with Peroxisome proliferator-activated receptor delta (Homo sapiens) (UniProt Q03181). Briefly: qHTS assay for small molecule agonists of peroxisome proliferator-activated receptor delta signaling (AID 588534).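 Also: 0% = DMSO basal wells and 100% = positive control agonist at 10 µM.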 In short, it runs like this:
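Cells carrying a PPAR-delta beta-lactamase reporter were treated with compounds for 18 h at 37 °C in agonist mode. CCF4 fluorescence was read after 2 h; EC50 and efficacy from Hill fits.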

Assay [4] in a line: qHTS assay for small molecule antagonists of peroxisome proliferator-activated receptor delta signaling (AID 588535).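 Also: cells co-treated with a PPAR-delta agonist as stimulator during compound exposure.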 The following applies: HEK293T PPARd-UAS-bla, beta-lactamase FRET ratio, 18 h; 460 nm channel. In short, it runs like this:
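HEK293T PPAR-delta-UAS-bla cells, 4000/well, 2% charcoal/dextran FBS; 5 h 37 C; cpd titration; 18 h 37 C; CCF4 2 h RT; FI 460/530 nm; Hill fit → IC50, efficacy.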

In assay [5] the target is Vitamin D3 receptor (Homo sapiens) (UniProt P11473). The assay is described as follows: qHTS assay for small molecule antagonists of vitamin D receptor signaling (AID 588541).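 Also: receptor activated by calcitriol during compound treatment; series mostly up to about 77 µM; % is scaled to controls: 0 for no effect and ±100 for the full control effect.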 In short, it runs like this: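 Antagonist-mode beta-lactamase reporter assay: HEK293T VDR-UAS-bla cells were exposed to titrated compound alongside 1-alpha,25-dihydroxyvitamin D3 at 3 nM final for 16 h. Values were normalized to the 50 nM agonist control and DMSO basal, with IC50 and efficacy from Hill equation fits.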
Chain of Vitamin D3 receptor (Homo sapiens) (P11473 whole entry, looked up): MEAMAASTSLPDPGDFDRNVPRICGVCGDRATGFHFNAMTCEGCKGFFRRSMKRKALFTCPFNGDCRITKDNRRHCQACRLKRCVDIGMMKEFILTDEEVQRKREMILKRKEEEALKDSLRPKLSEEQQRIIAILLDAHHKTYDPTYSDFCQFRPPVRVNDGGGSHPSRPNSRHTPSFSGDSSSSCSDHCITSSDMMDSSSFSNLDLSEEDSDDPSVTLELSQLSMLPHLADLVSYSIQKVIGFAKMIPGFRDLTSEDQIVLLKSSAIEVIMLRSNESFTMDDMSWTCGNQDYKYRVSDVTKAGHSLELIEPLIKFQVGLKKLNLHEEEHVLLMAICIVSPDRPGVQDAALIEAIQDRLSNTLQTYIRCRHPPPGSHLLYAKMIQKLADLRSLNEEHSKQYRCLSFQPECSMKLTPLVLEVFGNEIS

Assay [6] shares this target. Briefly: qHTS assay for small molecule agonists of vitamin D receptor signaling (AID 588543).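 Also: 0% = DMSO basal and 100% = reference agonist control.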 In short, it runs like this:
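β-lactamase reporter, VDR-UAS-bla HEK293T, agonist mode. Cells plated 5 h at 37 °C, compound titration 16 h at 37 °C, CCF4 dye 2 h RT, ratio 460/530 nm. Hill fit → EC50, efficacy vs 50 nM 1α,25-(OH)2D3.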

The target in assay [7] is Retinoic acid receptor RXR-alpha (Homo sapiens) (UniProt P19793). The assay is described as follows: qHTS assay for small molecule agonists of retinoid X receptor alpha signaling (AID 588544).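 Also: 0% = DMSO basal wells and 100% = reference agonist.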
Chain of Retinoic acid receptor RXR-alpha (Homo sapiens) (P19793 whole entry, looked up): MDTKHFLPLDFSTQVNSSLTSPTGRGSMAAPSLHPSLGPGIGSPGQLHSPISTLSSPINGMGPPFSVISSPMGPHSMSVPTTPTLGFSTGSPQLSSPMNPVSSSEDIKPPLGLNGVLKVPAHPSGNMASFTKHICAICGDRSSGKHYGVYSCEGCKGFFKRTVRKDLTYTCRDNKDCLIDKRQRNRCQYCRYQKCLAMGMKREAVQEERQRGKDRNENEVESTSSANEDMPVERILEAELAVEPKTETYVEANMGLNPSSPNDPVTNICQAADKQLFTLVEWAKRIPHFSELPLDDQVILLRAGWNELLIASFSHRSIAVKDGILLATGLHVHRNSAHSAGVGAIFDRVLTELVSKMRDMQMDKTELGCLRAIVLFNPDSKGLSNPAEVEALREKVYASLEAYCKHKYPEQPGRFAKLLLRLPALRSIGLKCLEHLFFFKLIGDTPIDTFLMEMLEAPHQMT
The target in assay [8] is Thyroid hormone receptor beta (Homo sapiens) (UniProt P10828). The assay is described as follows: qHTS assay for small molecule agonists of thyroid hormone receptor beta signaling (AID 588545).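 Also: 0% = DMSO only and 100% = 10 nM T3.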 In short, it runs like this:
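Beta-lactamase reporter activity under TR response element control is measured in HEK 293 cells after 18 hrs compound exposure. Signal is ratiometric CCF4 fluorescence, 460/530 nm.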

Assay [9] can be described thus: qHTS assay for small molecule antagonists of retinoid X receptor alpha signaling (AID 588546; active = well fitted inhibition curve with a large enough effect in the signal ratio, with a control signal flat, not every such curve was filed as active; the % refers to the signal ratio;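 also: cells stimulated with 9-cis-retinoic acid as agonist; % is scaled to controls: 0 for no effect and ±100 for the full control effect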). The following applies: HEK293T RXRa-UAS-bla, beta-lactamase ratio, antagonist mode; measured here: W530 green channel, cytotoxicity proxy. Summed up: (§1)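 Beta-lactamase reporter inhibition, read as CCF4 fluorescence ratio (ex 405, em 460/530 nm) after 2 h at RT. HEK293T UAS-bla cells, 2500/well, were stimulated with 9-cis-RA at 500 or 100 nM final alongside test compound for 18 h at 37 C.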

For assay [10], the target named is Retinoic acid receptor RXR-alpha (Homo sapiens) (UniProt P19793). Described as above. The following applies: HEK293T RXRa-UAS-bla, beta-lactamase ratio, antagonist mode. Summed up: as §1
The target of assay [11] is Thyroid hormone receptor beta (Homo sapiens) (UniProt P10828). Briefly: qHTS assay for small molecule antagonists of thyroid hormone receptor beta signaling (AID 588547; active = well fitted inhibition curve with a large enough effect in the signal ratio, with a control signal flat, not every such curve was filed as active; the % refers to the signal ratio;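 also: cells stimulated with 0.4 nM T3 agonist during compound exposure; series mostly up to about 77 µM; % is scaled to controls: 0 for no effect and ±100 for the full control effect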). Particulars: TR-UAS-bla HEK293, beta-lactamase ratio, antagonist mode, 18 h. Summed up: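 Inhibition of T3-driven (0.4nM final) beta-lactamase reporter activity was measured over 0.59 nM to 92 uM compound after 18 h at 37 C. The cells were GripTite HEK293 TR-UAS-bla in charcoal/dextran-stripped serum, with CCF4 ratio read-out and IC50 from Hill fits.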
Chain of Thyroid hormone receptor beta (Homo sapiens) (P10828 whole entry, looked up): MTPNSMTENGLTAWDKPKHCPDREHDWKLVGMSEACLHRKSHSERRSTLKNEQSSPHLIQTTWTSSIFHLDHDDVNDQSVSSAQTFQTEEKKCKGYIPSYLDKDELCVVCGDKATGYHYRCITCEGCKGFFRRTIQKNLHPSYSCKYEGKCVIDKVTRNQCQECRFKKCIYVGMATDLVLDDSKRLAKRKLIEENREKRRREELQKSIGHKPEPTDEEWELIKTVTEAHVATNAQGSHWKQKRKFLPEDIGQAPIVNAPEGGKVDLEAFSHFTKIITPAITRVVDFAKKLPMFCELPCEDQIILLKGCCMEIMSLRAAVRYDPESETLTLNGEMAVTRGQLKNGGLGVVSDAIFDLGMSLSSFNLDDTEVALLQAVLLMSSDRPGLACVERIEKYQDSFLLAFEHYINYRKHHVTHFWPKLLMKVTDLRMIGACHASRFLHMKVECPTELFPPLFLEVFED

The nature of assay [12]: qHTS assay for small molecule activators of the p53 signaling pathway (AID 651743; active = well fitted activation curve with a large enough effect in the signal ratio, not every such curve was filed as active; the % refers to the signal ratio; also: series mostly up to about 92 µM; % of control where 0% means no effect). Particulars: HCT-116 p53RE-bla, beta-lactamase FRET ratio, 16 h; activation: stronger effect = higher value. Summed up:
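Read-out is fluorescence intensity from the LiveBLAzer B/G FRET substrate, added for 2 hours at room temperature after HCT-116 p53RE-bla cells had been incubated with compounds for 16 hours at 37 C.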

The nature of assay [13]: qHTS assay for small molecule activators of the nuclear factor-kappa B (NF-kB) signaling pathway (AID 651749; active = well fitted activation curve with a large enough effect in the signal ratio; the % refers to the signal ratio; also: series mostly up to about 77 µM; % of control where 0% means no effect). The following applies: NF-kB-bla ME-180 cells, beta-lactamase FRET ratio, 16 h; activation: stronger effect = higher value. In short, it runs like this:
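Readout: beta-lactamase reporter driven by an NF-kB response element, detected fluorescently as loss of FRET. Cells were the ME-180 line, treated 16 hr at 37C with pin-transferred compound.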

Assay [14] in a line: qHTS assay for environmental chemicals that activate the Aryl hydrocarbon Receptor (AhR) signaling pathway (AID 651777; active = well fitted curve in the direction sought with a large enough effect; an effect the other way counts as inactive or inconclusive; also: % of control where 0% means no effect; nearly all actives have a fitted effect of over 15% in size). The following applies: 1A2-DRE human hepatoma cells, luciferase, 24 h; activation: stronger effect = higher value. In short, it runs like this: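 Human hepatoma 1A2-DRE cells, stably carrying a dioxin response element and CYP1A2 promoter driving luciferase, were exposed to compounds for 24 hr at 37 C and 5% CO2. Luciferase signal was then read after 30 min One-Glo at room temperature.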

The target of assay [15] is Peroxisome proliferator-activated receptor alpha (Homo sapiens) (UniProt Q07869). The assay is described as follows: qHTS assay for small molecule agonists of the peroxisome proliferator-activated receptor alpha (PPARalpha) signaling pathway (AID 651778; active = well fitted curve in the direction sought with a large enough effect; an effect the other way counts as inactive or inconclusive; also: % of control where 0% means no effect). The following applies: PathHunter PPARalpha complementation, chemiluminescence, 6 h; max response: stronger effect = higher value. In short, it runs like this:
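Chemiluminescence from complemented enzyme reported PPARalpha activation in cells after 6 hr of compound treatment at 37 C. The detection reagent was incubated for 60 min at room temperature, and compounds were scored as agonists.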

The nature of assay [16]: qHTS assay for small molecule agonists of the antioxidant response element (ARE) signaling pathway measured by Nrf2-dependant transcriptional activity (AID 720636; active = well fitted curve in the direction sought with a large enough effect in the repeat runs; an effect the other way counts as inactive or inconclusive; also: % of control where 0% means no effect). Summed up:
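ARE-luc HepG2 cells carrying an Nrf2-responsive luciferase reporter were plated in medium with 1% dialyzed FBS, left 6 hr at 37 C to attach, then exposed to compound for 16 hr. Luciferase luminescence was read after ONE-Glo addition.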

Assay [17] in a line: qHTS assay for small molecule agonists of the antioxidant response element (ARE) signaling pathway measured by Nrf2-dependant transcriptional activity - cell viability counter screen (AID 720653; active = well fitted curve in the direction sought with a large enough effect in the repeat runs; an effect the other way counts as inactive or inconclusive; also: % is scaled to controls: 0 for no effect and ±100 for the full control effect). Particulars: ARE-bla HepG2 viability, CellTiter-Glo ATP luminescence, 16 h; max response: stronger effect = lower value. In short, it runs like this: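 Cytotoxicity counter screen: intracellular ATP quantified by CellTiter-Glo luminescence in the same ARE-bla HepG2 plates, after 16 h compound exposure and a 2 h beta-lactamase substrate step.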

Assay [18] can be described thus: qHTS assay for cell viability of HEK293 cells (AID 743288; active = well fitted curve in the direction sought with a large enough effect; an effect the other way counts as inactive or inconclusive; also: % is scaled to controls: 0 for no effect and ±100 for the full control effect; nearly all actives have a fitted effect of over 50% in size). The following applies: ATP luminescence (CellTiter-Glo), 18 h; max response: stronger effect = lower value. In short, it runs like this:
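Environmental chemicals tested in qHTS format against parental HEK293 cells; 18 h treatment, 37 C; read-out ATP luminescence (CellTiter-Glo), 30 min RT development.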

Assay [19] can be described thus: qHTS assay for cell viability of the p53RE-bla HCT-116 cell line (AID 743292; active = well fitted curve in the direction sought with a large enough effect; an effect the other way counts as inactive or inconclusive; also: % is scaled to controls: 0 for no effect and ±100 for the full control effect; nearly all actives have a fitted effect of over 55% in size). In short, it runs like this:
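CellSensor p53RE-bla HCT-116 cells, 4,000/well, preincubated 5 h at 37 C, then exposed to compounds in DMSO for 16 h at 37 C. Viability read as CellTiter-Glo luminescence (intracellular ATP) after 30 min at room temperature.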

The target of assay [20] is Glucocorticoid receptor (Homo sapiens) (UniProt P04150). Briefly: qHTS assay for small molecule agonists of glucocorticoid receptor signaling (AID 588532; active = well fitted curve in the direction sought with a large enough effect in the signal ratio, with a control signal flat; the % refers to the signal ratio;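 also: 100% = dexamethasone at 0.1 µM and 0% = DMSO only wells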). The following applies: HeLa MMTV-bla, beta-lactamase ratio, agonist, 18 h; activation: stronger effect = higher value, percent of dexamethasone control, DMSO zero. Summed up:
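Quantitative HTS using CellSensor MMTV-bla HeLa cells in charcoal/dextran-treated serum; compounds tested up to 92 uM. After 18 h at 37 C, CCF4 dye reported reporter induction.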

Results filed as inconclusive are left out. The source made the active and inactive calls. Unless noted, calls follow the shape of the full dose curve.

Chain of Peroxisome proliferator-activated receptor alpha (Homo sapiens) (Q07869 whole entry, looked up): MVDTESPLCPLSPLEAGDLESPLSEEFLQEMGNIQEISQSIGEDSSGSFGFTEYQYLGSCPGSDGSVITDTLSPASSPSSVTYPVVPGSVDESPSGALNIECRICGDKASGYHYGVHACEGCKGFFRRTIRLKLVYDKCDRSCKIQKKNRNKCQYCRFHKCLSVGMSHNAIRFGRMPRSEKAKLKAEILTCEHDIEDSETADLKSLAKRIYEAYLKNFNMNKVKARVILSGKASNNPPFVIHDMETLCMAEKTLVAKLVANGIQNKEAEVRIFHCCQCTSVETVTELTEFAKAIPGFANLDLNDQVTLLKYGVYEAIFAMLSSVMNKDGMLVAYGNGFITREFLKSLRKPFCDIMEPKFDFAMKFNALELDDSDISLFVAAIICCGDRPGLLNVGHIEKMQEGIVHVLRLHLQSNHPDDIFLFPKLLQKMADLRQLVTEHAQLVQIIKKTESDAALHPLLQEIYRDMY
Chain of Bile acid receptor (Homo sapiens) (Q96RI1 whole entry, looked up): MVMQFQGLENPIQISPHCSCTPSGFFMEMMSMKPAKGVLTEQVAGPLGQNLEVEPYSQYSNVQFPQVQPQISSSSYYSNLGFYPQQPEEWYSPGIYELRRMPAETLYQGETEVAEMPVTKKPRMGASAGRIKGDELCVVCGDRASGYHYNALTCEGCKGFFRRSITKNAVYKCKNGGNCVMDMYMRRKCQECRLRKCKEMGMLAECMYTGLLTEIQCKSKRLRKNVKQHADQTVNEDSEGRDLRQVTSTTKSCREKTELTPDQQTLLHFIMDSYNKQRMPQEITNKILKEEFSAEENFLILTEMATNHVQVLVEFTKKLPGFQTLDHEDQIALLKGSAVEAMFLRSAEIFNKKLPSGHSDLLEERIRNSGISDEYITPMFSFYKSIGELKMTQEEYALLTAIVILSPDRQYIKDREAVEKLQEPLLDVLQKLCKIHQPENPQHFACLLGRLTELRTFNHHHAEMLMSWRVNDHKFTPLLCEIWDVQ
Chain of Peroxisome proliferator-activated receptor delta (Homo sapiens) (Q03181 whole entry, looked up): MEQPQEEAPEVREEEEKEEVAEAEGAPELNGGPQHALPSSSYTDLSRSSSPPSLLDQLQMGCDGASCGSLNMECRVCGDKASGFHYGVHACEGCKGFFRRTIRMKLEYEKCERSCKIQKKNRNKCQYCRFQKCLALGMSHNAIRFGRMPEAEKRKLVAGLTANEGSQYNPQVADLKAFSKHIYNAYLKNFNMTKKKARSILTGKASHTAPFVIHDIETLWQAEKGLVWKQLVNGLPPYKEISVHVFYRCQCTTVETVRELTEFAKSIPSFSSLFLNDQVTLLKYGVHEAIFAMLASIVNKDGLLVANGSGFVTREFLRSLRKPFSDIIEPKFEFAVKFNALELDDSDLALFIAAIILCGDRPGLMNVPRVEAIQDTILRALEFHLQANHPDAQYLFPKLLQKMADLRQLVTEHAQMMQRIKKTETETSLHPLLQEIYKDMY
Chain of Glucocorticoid receptor (Homo sapiens) (P04150 whole entry, looked up): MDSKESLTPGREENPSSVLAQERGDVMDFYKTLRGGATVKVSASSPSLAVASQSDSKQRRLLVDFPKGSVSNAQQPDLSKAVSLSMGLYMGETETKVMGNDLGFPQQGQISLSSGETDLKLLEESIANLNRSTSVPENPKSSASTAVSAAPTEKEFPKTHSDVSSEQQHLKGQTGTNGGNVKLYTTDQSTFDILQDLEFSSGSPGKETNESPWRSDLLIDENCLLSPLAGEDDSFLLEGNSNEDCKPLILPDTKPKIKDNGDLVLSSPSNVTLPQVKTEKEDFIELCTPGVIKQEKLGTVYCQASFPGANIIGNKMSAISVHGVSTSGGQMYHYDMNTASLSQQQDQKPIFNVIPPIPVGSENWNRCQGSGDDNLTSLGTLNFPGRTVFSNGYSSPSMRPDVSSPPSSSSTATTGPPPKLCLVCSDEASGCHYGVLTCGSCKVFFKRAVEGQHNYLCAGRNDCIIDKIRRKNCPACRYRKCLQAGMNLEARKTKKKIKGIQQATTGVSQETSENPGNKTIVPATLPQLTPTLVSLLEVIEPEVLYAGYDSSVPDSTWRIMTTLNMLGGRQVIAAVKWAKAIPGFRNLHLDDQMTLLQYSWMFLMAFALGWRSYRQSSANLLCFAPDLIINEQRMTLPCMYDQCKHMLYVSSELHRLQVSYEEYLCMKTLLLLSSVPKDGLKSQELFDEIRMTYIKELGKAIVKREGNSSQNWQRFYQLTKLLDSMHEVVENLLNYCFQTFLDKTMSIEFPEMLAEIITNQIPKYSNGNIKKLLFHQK

Consider `CC(C)COP(=O)(OCC(C)C)OCC(C)C`, for which the Potency result in assay [1], in assay [5], in [7], in [8], in assay [16] and in assay [19] was “inactive” each time. The activation in assay [2] is 4.76% (inactive); in [12], -2.4% (inactive); in assay [13], -3.3% (inactive); in assay [14], -1.96% (inactive). In addition, the molecule was called inactive in [3] and in assay [6]. The max response in assay [4] is 21.8%; in assay [9] it was -13.9%; in [10] it was 3.45% (inactive); in assay [15], -1.01% (inactive); in assay [17] it was -13.2% (inactive); in [18], -10% (inactive). Moreover, the activity change % (negative = inhibition) in assay [11] was -6.4% (inactive).

Consider `CCC(C)c1ccc(O)cc1` (stereo unspecified), for which the Potency entry in assay [1], in [7], in [8], in assay [16] and in [19] was “inactive” in each case. The activation was -4.25% (inactive) in assay [2], 2.12% (inactive) in assay [20] and -0.802% (inactive) in assay [13]. Further, the max response was -3.19% in [9]; -17.8% (inactive) in assay [10]; -0.201% (inactive) in assay [15]; -2.59% (inactive) in [17]; -7.5% (inactive) in [18]. Further, in assay [11], the activity change % (negative = inhibition) is 6.18% (inactive).

Consider `CCC[CH2][Sn]([CH2]CCC)([CH2]CCC)[CH2]CCC`, for which the Potency entry in [1], in [5], in assay [8], in assay [16] and in [19] was “inactive” in each case. Besides, the activation is 3.44% (inactive) in [2]; -2.61% (inactive) in [20]; -3.46% (inactive) in [12]; 1.03% (inactive) in assay [13]; 0.926% (inactive) in [14]. The molecule was called inactive in assay [3] and in assay [6]. Also, the max response in assay [4] was 0.148%; in assay [9], 6.88%; in assay [10], 4.03% (inactive); in [15], -1.25% (inactive); in [17], 1.93% (inactive). For the same molecule, the activity change % (negative = inhibition) in assay [11] is -9.45% (inactive).

Consider `CC1(C(=O)Nc2ccc(O)c(Cl)c2Cl)CCCCC1`, for which the Potency result in assay [1], in assay [5], in assay [7], in assay [8] and in [19] was “inactive” throughout. Further, the molecule was classed as inactive in assay [3] and in assay [6]. The max response in [4] is 11.8%; in [9] it was -23.6%; in assay [15], 3.06% (inactive); in assay [17], 4.3% (inactive); in assay [18] it was -8.66% (inactive). Besides, the activity change % (negative = inhibition) in assay [11] was 15.7% (inactive). Also, the activation in [12] was 0.119% (inactive); in assay [14] it was 0.158% (inactive).

Source of the values: PubChem BioAssay (NCATS).
